MazEF act = activators of E. coli MazEF toxin-antitoxin RNase; P0AE70; hit rate 0.32% among 350,000; FAM/BHQ RNA-DNA oligo cleavage fluorescence, 5 h; activation, % at 20 µM; AID 504720; in the data active = activation above about 50%
Target sequence (P0AE70 whole entry, looked up): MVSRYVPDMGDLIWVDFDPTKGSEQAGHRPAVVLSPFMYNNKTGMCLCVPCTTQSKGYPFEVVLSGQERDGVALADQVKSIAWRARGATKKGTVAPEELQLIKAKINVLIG
CCHF vOTU inh = blocks the CCHF virus ovarian tumor domain protease. CCHFV vOTU protease, Pep-AMC fluorescence. inhibition, % at 11.5 µM. hit rate 0.55% among 370,000. AID 651958; in the data active = inhibition above about 30%; note: 0% = vehicle wells with enzyme and 100% = no enzyme wells
Mtb FBA inh = inhibitors of M. tuberculosis fructose-bisphosphate aldolase; P9WQA3; purified M. tuberculosis FBA, fluorescence read-out; inhibition, % at 1 µM; hit rate 2.3% among 360,000; AID 588726;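 note: 0% = vehicle and 100% = reference inhibitor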
Target sequence (P9WQA3 whole entry, looked up): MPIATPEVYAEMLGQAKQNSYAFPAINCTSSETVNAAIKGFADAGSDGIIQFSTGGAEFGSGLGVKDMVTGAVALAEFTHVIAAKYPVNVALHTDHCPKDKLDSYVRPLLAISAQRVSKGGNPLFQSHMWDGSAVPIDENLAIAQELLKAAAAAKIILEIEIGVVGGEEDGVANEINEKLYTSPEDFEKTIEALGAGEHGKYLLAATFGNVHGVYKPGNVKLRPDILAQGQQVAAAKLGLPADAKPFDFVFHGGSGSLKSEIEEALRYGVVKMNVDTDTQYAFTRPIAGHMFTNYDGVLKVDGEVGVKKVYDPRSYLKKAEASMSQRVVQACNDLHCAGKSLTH
Mtb bLac sens = beta-lactam sensitization of Mtb H37Rv; AID 434955; M. tuberculosis H37Rv growth with meropenem, percent inhibition; hit rate 0.27% among 330,000; inhibition, % at 25 µM; call rule not given here;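 note: growth measured after seven days incubation then overnight dye step; 0% = bacteria only wells and 100% = bacteria with antibiotic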
GDH-TPI counter-1 = GDH-TPI coupled enzyme inhibition counter-screen; GDH-TPI coupled enzyme counterscreen, NADH absorbance; inhibition, % at 4.8 µM; hit rate 1.2% among 360,000; AID 588335; in the data active = inhibition above about 30%;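 note: 0% = DMSO wells and 100% = wells lacking the enzyme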
Mtb FBA inh conf = Mtb FBA inhibition, confirmed. shares compounds with Mtb FBA inh. purified M. tuberculosis FBA, fluorescence read-out. inhibition, % at 1 µM. hit rate 78% among 5,600. AID 651616;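 note: 0% = vehicle wells and 100% = reference inhibitor wells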
GDH-TPI counter-2 = counter-screen for M. tuberculosis FBA inhibitors: GDH-TPI coupled enzyme inhibition; shares compounds with Mtb FBA inh; GDH-TPI coupled enzyme counterscreen, fluorescence; inhibition, % at 1 µM; hit rate 81% among 5,600; in the data active = inhibition above about 10%
GDH-TPI dose = inhibits GDH-TPI coupling enzymes in dose response | hit rate 79% among 170 | shares compounds with Mtb FBA inh | AID 652145 | IC50, µM | GDH-TPI coupled enzyme assay, fluorescence, artifact counterscreen; call rule not given here
An asterisk follows results filed as active. Hits are enriched below; roughly 4% of the tested compounds scored in any of these assays. Cut-off read from the data, not from the text of the source, unless noted: active = inhibition above about 27%; inactive = the rest.

What do the screens show for `O=c1c(-c2ccccc2Cl)coc2c(CN3CCCCC3)c(O)ccc12`?
MazEF act: -8.3; CCHF vOTU inh: -122.6; Mtb FBA inh: 80.4*; Mtb bLac sens: -5.5; GDH-TPI counter-1: 13.2; Mtb FBA inh conf: 64.0*; GDH-TPI counter-2: 59.5*

What do the screens show for `Cn1c(-c2ccccc2)cc2ccccc21`?
MazEF act: -10.1; CCHF vOTU inh: 10.2; Mtb FBA inh: 9.4; Mtb bLac sens: -3.9; GDH-TPI counter-1: -5.7

How did CCc1cccc(Nc2c([N+](=O)[O-])cc(C(=O)N3CC(=O)Nc4ccccc43)cc2[N+](=O)[O-])c1 do in these assays?
MazEF act: 10.7; CCHF vOTU inh: -0.1; Mtb FBA inh: 110.8*; Mtb bLac sens: -1.5; GDH-TPI counter-1: 16.3; Mtb FBA inh conf: 144.7*; GDH-TPI counter-2: 102.7*

What do the screens show for `CCn1c(=O)c2cc(C(=O)NCCCOC)sc2c2ccccc21`?
MazEF act: 1.1; CCHF vOTU inh: -37.1; Mtb FBA inh: 53.6*; Mtb bLac sens: -2.0; GDH-TPI counter-1: 26.5; Mtb FBA inh conf: active; GDH-TPI counter-2: 186.0*

Results for COCCNC(=O)C[C@H]1CC[C@H]2[C@@H](COc3ccc(NC(=O)Nc4cccc(F)c4)cc3C(=O)N2C)O1 ?
CCHF vOTU inh: 2.6

How did O=C(CSc1nnc(NC(=O)c2c(F)cccc2F)s1)NC1CC1 do in these assays?
MazEF act: 15.1; CCHF vOTU inh: 1.5; Mtb FBA inh: 0.9; Mtb bLac sens: -0.6; GDH-TPI counter-1: -2.2

How did C[C@H]1COc2cc(Br)ccc2S(=O)(=O)N1Cc1cn(Cc2ccco2)nn1 do in these assays?
CCHF vOTU inh: 4.7

Results for C[C@H]1C2CC(OC(=O)Nc3ccccc3C(F)(F)F)C(C2)[C@H]2CCCCN21 (stereo not given in full) ?
CCHF vOTU inh: -5.5

How did Cn1c(/C=N/Nc2nc3ccccc3[nH]2)nc2ccccc21 do in these assays?
MazEF act: 2.0; CCHF vOTU inh: 22.4; Mtb FBA inh: 3.4; Mtb bLac sens: 98.3; GDH-TPI counter-1: 9.1

What do the screens show for `CNS(=O)(=O)c1ccc2c3c(cccc13)C(=O)N2`?
MazEF act: -3.9; CCHF vOTU inh: -114.0; Mtb FBA inh: 55.9*; Mtb bLac sens: -3.6; GDH-TPI counter-1: 17.1; Mtb FBA inh conf: 17.3; GDH-TPI counter-2: 4.3; GDH-TPI dose: 2.89*

Results for O=C1NC(=O)c2cc3ccccc3cc21 ?
MazEF act: 8.0; CCHF vOTU inh: -30.2; Mtb FBA inh: 36.5*; Mtb bLac sens: -9.1; GDH-TPI counter-1: 2.9; Mtb FBA inh conf: 34.4*; GDH-TPI counter-2: 23.9*

How did O=C(CCCCCN1C(=O)c2ccccc2C1=O)Oc1ccc2c3c(c(=O)oc2c1)CCC3 do in these assays?
MazEF act: 7.8; CCHF vOTU inh: -61.8; Mtb FBA inh: 61.9*; Mtb bLac sens: 75.7; GDH-TPI counter-1: 1.9; Mtb FBA inh conf: -3.0; GDH-TPI counter-2: -2.9

How did Nc1cc(Cl)ccc1C(=O)OCC(=O)N1CCCC1 do in these assays?
MazEF act: 3.4; CCHF vOTU inh: -41.8; Mtb FBA inh: 58.9*; Mtb bLac sens: 5.4; GDH-TPI counter-1: 5.4; Mtb FBA inh conf: 93.4*; GDH-TPI counter-2: 83.5*

How did CC(=O)O[C@H]1C=C[C@@H](C#Cc2ccc(C(C)(C)C)cc2)O[C@@H]1COC(=O)Nc1ccccc1 do in these assays?
CCHF vOTU inh: 5.5

How did Cc1ccccc1N1CCN(C2=Nc3ccccc3Sc3ccccc32)CC1 do in these assays?
CCHF vOTU inh: -2.1

Results for CCC(C)NC(=O)c1cc2c(=O)n(CC)c3ccccc3c2s1 (stereo not given) ?
MazEF act: 5.4; CCHF vOTU inh: -47.3; Mtb FBA inh: 47.7*; Mtb bLac sens: 9.5; GDH-TPI counter-1: 18.4; Mtb FBA inh conf: 99.7*; GDH-TPI counter-2: 92.0*

What do the screens show for `N#Cc1nc(COc2ccccc2Cl)oc1NCc1ccco1`?
MazEF act: -5.5; CCHF vOTU inh: -17.8; Mtb FBA inh: -2.3; Mtb bLac sens: 7.8; GDH-TPI counter-1: -2.5

How did CCc1ccc(-c2nc(SCC(=O)c3c(N)n(C)c(=O)n(C)c3=O)n[nH]2)cc1 do in these assays?
MazEF act: -45.3; CCHF vOTU inh: 4.1; Mtb FBA inh: 29.2*; Mtb bLac sens: -9.0; GDH-TPI counter-1: 2.6; Mtb FBA inh conf: 69.0*; GDH-TPI counter-2: 55.8*

What do the screens show for `Cc1cc(C)nc(Sc2ncnc3sc4c(c23)CCC4)n1`?
MazEF act: -17.2; CCHF vOTU inh: -21.2; Mtb FBA inh: 48.5*; Mtb bLac sens: 8.3; GDH-TPI counter-1: 4.6; Mtb FBA inh conf: 1.8; GDH-TPI counter-2: 1.3

How did N#Cc1c(-c2ccccc2)nc(SCC(=O)Nc2ccccc2)[nH]c1=O do in these assays?
MazEF act: -5.0; CCHF vOTU inh: 14.3; Mtb FBA inh: 0.1; Mtb bLac sens: -3.2; GDH-TPI counter-1: -3.0

Results for O=c1c2c(nc3cc(-c4cccc(F)c4)[nH]n13)CCC2 ?
MazEF act: 4.7; CCHF vOTU inh: 2.8; Mtb FBA inh: 37.2*; Mtb bLac sens: 1.1; GDH-TPI counter-1: 2.5; Mtb FBA inh conf: -3.5; GDH-TPI counter-2: -2.6

How did C[N+]1(CC(=O)OCCCc2ccccc2)CCCCC1 do in these assays?
MazEF act: 1.8; CCHF vOTU inh: 8.3; Mtb FBA inh: 30.1*; Mtb bLac sens: -4.8; GDH-TPI counter-1: -2.5; Mtb FBA inh conf: 59.9*; GDH-TPI counter-2: 41.7*

What do the screens show for `CC1=CC(c2ccccc2)n2nc(NC(=O)CCC(=O)O)nc2N1` (stereo not given)?
MazEF act: 13.5; CCHF vOTU inh: -116.9; Mtb FBA inh: 80.9*; Mtb bLac sens: -3.0; GDH-TPI counter-1: 27.5; Mtb FBA inh conf: -3.6; GDH-TPI counter-2: -5.2

How did Cc1cc(OCC(=O)NCCc2ccc(S(N)(=O)=O)cc2)c2c(C)c(C)c(=O)oc2c1 do in these assays?
MazEF act: -16.1; CCHF vOTU inh: -19.1; Mtb FBA inh: 64.8*; Mtb bLac sens: 1.6; GDH-TPI counter-1: 6.7; Mtb FBA inh conf: 11.5; GDH-TPI counter-2: -0.6; GDH-TPI dose: 1.96*

What do the screens show for `COc1ccc2oc(C(=O)OC(C)C(=O)N3C(C)CCCC3C)c(C)c2c1` (stereo not given)?
MazEF act: 0.9; CCHF vOTU inh: -5.7; Mtb FBA inh: 62.0*; Mtb bLac sens: 5.0; GDH-TPI counter-1: 18.4; Mtb FBA inh conf: 51.2*; GDH-TPI counter-2: 31.1*

What do the screens show for `COc1ccccc1NC(=O)c1cc2ccc(O)cc2o/c1=N\O`?
MazEF act: 9.3; CCHF vOTU inh: -3.6; Mtb FBA inh: 6.7; Mtb bLac sens: 94.8; GDH-TPI counter-1: 12.6

What do the screens show for `O=C(O)c1ccccc1-c1cc2ccccc2[nH]1`?
MazEF act: -3.4; CCHF vOTU inh: 8.3; Mtb FBA inh: 2.8; Mtb bLac sens: 11.1; GDH-TPI counter-1: -3.2

What do the screens show for `COC(=O)c1ccc2c(C(C)c3ccccc3O)c[nH]c2c1` (stereo not given)?
CCHF vOTU inh: -4.5

What do the screens show for `CCCCCN1CCCCC(NC(=O)c2ccc3ccccc3c2)C1=O` (stereo not given)?
CCHF vOTU inh: 15.2
